Whole data set: some 33,000 sequences, median “E-score (-0.5 to 0.5)” near -0.041, cut for the highest 2% near 0.37. For the sample, the highest values were picked, then their nearest neighbours and some sequences at random.
These sequences were tested against T1, Ecm22 (UniProt Q05958) (assay: PBM E-score (8-mer binding enrichment) (E-score (-0.5 to 0.5)); higher = stronger / more preferred TF binding). Details: protein concentration: 200 nM; construct: GST-full length.
T1 sequence: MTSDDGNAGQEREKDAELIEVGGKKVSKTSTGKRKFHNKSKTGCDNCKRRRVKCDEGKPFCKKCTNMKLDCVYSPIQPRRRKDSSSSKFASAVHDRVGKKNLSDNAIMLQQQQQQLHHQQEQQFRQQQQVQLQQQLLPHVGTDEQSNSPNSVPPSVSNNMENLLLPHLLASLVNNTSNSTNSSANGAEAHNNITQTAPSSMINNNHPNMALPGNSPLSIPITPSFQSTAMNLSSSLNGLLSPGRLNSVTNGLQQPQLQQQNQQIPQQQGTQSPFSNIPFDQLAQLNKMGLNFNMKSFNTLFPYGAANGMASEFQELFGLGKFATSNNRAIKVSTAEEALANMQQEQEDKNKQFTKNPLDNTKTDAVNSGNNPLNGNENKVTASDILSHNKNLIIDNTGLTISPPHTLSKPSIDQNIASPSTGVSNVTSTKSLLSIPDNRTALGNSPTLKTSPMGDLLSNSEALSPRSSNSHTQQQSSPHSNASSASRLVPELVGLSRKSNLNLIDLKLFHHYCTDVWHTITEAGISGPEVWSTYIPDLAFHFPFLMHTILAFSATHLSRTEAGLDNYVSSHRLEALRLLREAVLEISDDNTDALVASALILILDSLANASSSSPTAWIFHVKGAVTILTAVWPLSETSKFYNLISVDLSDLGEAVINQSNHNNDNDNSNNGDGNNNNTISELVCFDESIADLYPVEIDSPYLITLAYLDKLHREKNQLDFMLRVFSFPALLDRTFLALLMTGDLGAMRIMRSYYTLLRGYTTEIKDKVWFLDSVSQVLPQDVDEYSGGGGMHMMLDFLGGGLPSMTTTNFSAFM
Summary of the method: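 PURExpress in vitro transcription/translation supplied GST-tagged yeast transcription factors, either full-length or DNA-binding domain. Applied at about 100-200 nM to universal all-10-mer Agilent arrays double-stranded by primer extension, the bound protein was detected with fluorescent anti-GST. E-scores, modified Wilcoxon-Mann-Whitney statistics, were given by the Universal PBM Analysis Suite to ungapped eight-base words pooled with their reverse complements after masliner normalisation.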

**Q.** How did the “PBM E-score” value turn out when GATCGGGA was run?
**A.** Its value is 0.0412.

**Q.** For AACAGGTA, which “PBM E-score” value is on record?
**A.** Its value is -0.0274.

**Q.** For CGTTACAA, which “PBM E-score” value is on record?
**A.** Its value is 0.0964.

**Q.** How did the “PBM E-score” value turn out when GCCCGCAC was run?
**A.** Its value is -0.0245.

**Q.** Which “PBM E-score” value does the source give for ATGTCGTC here?
**A.** The value was 0.0394.

**Q.** How did the “PBM E-score” value turn out when CTTTACGA was run?
**A.** Its value is 0.464.

**Q.** How did the “PBM E-score” value turn out when AGTCGTCA was run?
**A.** The value was -0.236.

**Q.** For ATCACAAG, which “PBM E-score” value is on record?
**A.** Its value is -0.0512.

**Q.** Which “PBM E-score” value does the source give for ACGAGCGA here?
**A.** Its value is 0.409.

**Q.** How did the “PBM E-score” value turn out when TATATCGA was run?
**A.** The value was 0.131.

**Q.** AGGAGCGA was tested. Which “PBM E-score” value did it give?
**A.** Its value is 0.328.

**Q.** ACCTCGTA was tested. Which “PBM E-score” value did it give?
**A.** Its value is 0.463.

**Q.** How did the “PBM E-score” value turn out when CCGAACCA was run?
**A.** The value was -0.0831.

**Q.** GCCTCGAA was tested. Which “PBM E-score” value did it give?
**A.** The value was 0.0731.

**Q.** Which “PBM E-score” value does the source give for CGACGAGA here?
**A.** Its value is 0.08.

**Q.** CGCTACAA was tested. Which “PBM E-score” value did it give?
**A.** Its value is 0.0321.

**Q.** ATAAACTA was tested. Which “PBM E-score” value did it give?
**A.** Its value is 0.0319.

**Q.** CACCGGAC was tested. Which “PBM E-score” value did it give?
**A.** The value was 0.112.

**Q.** With ACATACGC as the sequence, how does the “PBM E-score” value read?
**A.** The value was 0.221.

**Q.** For AGTATAAA, which “PBM E-score” value is on record?
**A.** The value was 0.241.

**Q.** How did the “PBM E-score” value turn out when CGACGGGA was run?
**A.** The value was 0.227.

**Q.** For CTCAGCTC, which “PBM E-score” value is on record?
**A.** Its value is -0.0614.

**Q.** AGCGTTTA was tested. Which “PBM E-score” value did it give?
**A.** Its value is 0.168.

**Q.** GCAACGAA was tested. Which “PBM E-score” value did it give?
**A.** The value was 0.406.

**Q.** How did the “PBM E-score” value turn out when GAAACGCC was run?
**A.** Its value is 0.0403.

**Q.** CGGTCGTA was tested. Which “PBM E-score” value did it give?
**A.** Its value is 0.464.

**Q.** For CCCCTCGG, which “PBM E-score” value is on record?
**A.** Its value is 0.266.

**Q.** With GTAGCAGA as the sequence, how does the “PBM E-score” value read?
**A.** The value was 0.0392.

**Q.** For GAAACGGA, which “PBM E-score” value is on record?
**A.** Its value is 0.256.

**Q.** With ATGACGTG as the sequence, how does the “PBM E-score” value read?
**A.** The value was -0.166.

**Q.** With ACGTATAG as the sequence, how does the “PBM E-score” value read?
**A.** Its value is 0.403.

**Q.** Which “PBM E-score” value does the source give for GGGTCCTA here?
**A.** The value was -0.218.

**Q.** How did the “PBM E-score” value turn out when GATTTCCA was run?
**A.** The value was -0.146.

**Q.** CAACGATC was tested. Which “PBM E-score” value did it give?
**A.** Its value is 0.175.

**Q.** Which “PBM E-score” value does the source give for CTTACGAC here?
**A.** Its value is 0.394.

**Q.** How did the “PBM E-score” value turn out when AGGCCCCA was run?
**A.** Its value is -0.182.

**Q.** CGTTTGGA was tested. Which “PBM E-score” value did it give?
**A.** Its value is 0.366.

**Q.** GGTACCTA was tested. Which “PBM E-score” value did it give?
**A.** The value was -0.1.

**Q.** CAACGACG was tested. Which “PBM E-score” value did it give?
**A.** Its value is 0.351.

**Q.** For ACTCACCG, which “PBM E-score” value is on record?
**A.** The value was -0.0985.

**Q.** ATTCGCGG was tested. Which “PBM E-score” value did it give?
**A.** The value was -0.00497.

**Q.** How did the “PBM E-score” value turn out when CTCGCAGA was run?
**A.** Its value is 0.0487.

**Q.** With CATGTACG as the sequence, how does the “PBM E-score” value read?
**A.** Its value is 0.399.

**Q.** GTGGCGTA was tested. Which “PBM E-score” value did it give?
**A.** The value was 0.042.

**Q.** AACGAGGG was tested. Which “PBM E-score” value did it give?
**A.** The value was 0.439.

**Q.** Which “PBM E-score” value does the source give for GCACGGTA here?
**A.** The value was -0.0289.

**Q.** How did the “PBM E-score” value turn out when ATCGGTCG was run?
**A.** The value was 0.211.

**Q.** CAAGTATG was tested. Which “PBM E-score” value did it give?
**A.** Its value is -0.112.

**Q.** With ATTATACA as the sequence, how does the “PBM E-score” value read?
**A.** Its value is 0.0593.

**Q.** ATACGAAC was tested. Which “PBM E-score” value did it give?
**A.** Its value is 0.474.

**Q.** How did the “PBM E-score” value turn out when AGACGACA was run?
**A.** Its value is 0.0702.

**Q.** For AGTACCGC, which “PBM E-score” value is on record?
**A.** The value was 0.148.

**Q.** Which “PBM E-score” value does the source give for GTACGGGA here?
**A.** Its value is 0.419.

**Q.** How did the “PBM E-score” value turn out when TACGTATA was run?
**A.** Its value is 0.401.

**Q.** With CAAGCCGA as the sequence, how does the “PBM E-score” value read?
**A.** Its value is 0.0727.

**Q.** With ACTCCGTG as the sequence, how does the “PBM E-score” value read?
**A.** The value was -0.233.

**Q.** Which “PBM E-score” value does the source give for AAACCCGA here?
**A.** The value was 0.279.

**Q.** AGCAGGGC was tested. Which “PBM E-score” value did it give?
**A.** Its value is -0.0233.

**Q.** With CGTTCGTA as the sequence, how does the “PBM E-score” value read?
**A.** Its value is 0.461.

**Q.** For AGAGGGTA, which “PBM E-score” value is on record?
**A.** Its value is -0.0925.

**Q.** For CCATTTTC, which “PBM E-score” value is on record?
**A.** Its value is -0.105.

**Q.** With GCCGTTTA as the sequence, how does the “PBM E-score” value read?
**A.** The value was 0.421.

**Q.** Which “PBM E-score” value does the source give for AAGACGCG here?
**A.** The value was -0.012.

**Q.** With TGGACCCA as the sequence, how does the “PBM E-score” value read?
**A.** The value was -0.131.

**Q.** For AGGCTCTC, which “PBM E-score” value is on record?
**A.** Its value is -0.162.

**Q.** Which “PBM E-score” value does the source give for GCGAAGCA here?
**A.** The value was 0.0616.

**Q.** For AAAGCTGT, which “PBM E-score” value is on record?
**A.** Its value is -0.108.

**Q.** How did the “PBM E-score” value turn out when ACCACCAT was run?
**A.** The value was -0.103.

**Q.** For GGAAACGA, which “PBM E-score” value is on record?
**A.** Its value is 0.426.

**Q.** CTTCTGTC was tested. Which “PBM E-score” value did it give?
**A.** Its value is -0.199.

**Q.** For AGTTTGCC, which “PBM E-score” value is on record?
**A.** The value was -0.117.
